Inconclusive results are not listed. Active and inactive are the calls of the source. Unless noted, the call rests on the fitted dose curve; in most records, active means well fitted curve in the direction sought with a large enough effect in the repeat runs; inconclusive means weak or mixed curves; inactive means no such curve, though single readings can be large; an effect the other way counts as inactive or inconclusive.
Experiments:
[1] = qHTS assay to identify small molecule antagonists of the estrogen receptor alpha (ER-alpha) signaling pathway using the BG1 cell line in the presence of 0.1 nM 17-beta-estradiol - cell viability counter screen (AID 1259241); further: nearly all actives have a fitted effect of over 40% in size
Summary of the method: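 VM7Luc4E2 cells (endogenous full-length ER-alpha, 4xERE-luciferase), cultured 5 days in charcoal-stripped serum, exposed to compounds with 0.1 nM 17beta-estradiol (final) for 22 hr at 37C. Viability read in same wells as live-cell protease fluorescence after 30 min.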

[2] = qHTS assay to identify small molecule antagonists of the androgen receptor (AR) signaling pathway using the MDA cell line in the presence of 0.5 nM R1881 - cell viability counter screen (AID 1259242); further: nearly all actives have a fitted effect of over 45% in size
Summary of the method: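 R1881 at 0.5 nM final stimulated MDA-kb2 cells during 16 hr compound treatment at 37C. Cytotoxicity read: CellTiter-Fluor fluorescence after 30 min.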

[3] = target: Estrogen receptor (Homo sapiens) (UniProt P03372); test: qHTS assay to identify small molecule antagonists of the estrogen receptor alpha (ER-alpha) signaling pathway using the BG1 cell line in the presence of 0.1 nM 17-beta-estradiol (AID 1259244); further: nearly all actives have a fitted effect of over 50% in size
Summary of the method: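 VM7Luc4E2; 4xERE-luciferase; 0.1 nM E2 final; 22 h co-incubation, 37C; ONE-Glo luminescence after 30 min at room temperature.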

[4] = qHTS assay to identify small molecule HDAC inhibitors (AID 1259364);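 further: wild-type HCT-116 cells with endogenous class I/II HDAC activity; top concentration of the series differs between compounds; nearly all actives have a fitted effect of over 45% in size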
Summary of the method: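 Relative class I and II HDAC activity is taken from the luminogenic signal in HCT-116 cells, with compound exposure 2 hr and reagent development 30 min at room temperature.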

[5] = qHTS assay to identify small molecule HDAC inhibitors - cell viability counter screen (AID 1259365); further: series mostly up to about 92 µM; nearly all actives have a fitted effect of over 50% in size
Summary of the method: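 Wild-type HCT-116 cells, 1,500/well, cultured overnight, then compound-treated 2 h at 37 C. Viability measured as ATP luminescence with CellTiter-Glo after 30 min at room temperature.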

[6] = qHTS assay to identify small molecule agonists of the sonic hedgehog signaling (Shh) pathway - cell viability counter screen (AID 1259366); further: nearly all actives have a fitted effect of over 50% in size
Summary of the method: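 NIH/3T3-derived Gli1-Luc reporter cells, 2,000 per well, received compound after 4 h and were treated about 23 h at 37C. Viability measured in the same wells by CellTiter-Fluor fluorescence after 1 h.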

[7] = qHTS assay to identify small molecule antagonists of the sonic hedgehog signaling (Shh) pathway - cell viability counter screen (AID 1259367); further: nearly all actives have a fitted effect of over 55% in size
Summary of the method: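 Cells: 3T3 Gli1-Luc, 2,000/well, 4 hr pre-incubation. Compounds in DMSO, then conditioned medium. Incubation 24 hr, 37C, 5% CO2. CellTiter-Fluor at 23 hr, 1 hr, fluorescence.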

[8] = qHTS assay to identify small molecule agonists of the sonic hedgehog signaling (Shh) pathway (AID 1259368; calls by dose curve;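 further: NIH/3T3-derived 3T3Gli1-Luc cells carrying a stable Gli1-driven firefly luciferase reporter; series mostly up to about 92 µM; nearly all actives have a fitted effect of over 15% in size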)
Summary of the method: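 Mouse fibroblast (NIH/3T3) reporter cells with stably integrated Gli1-Luc were treated 24 hr with compound; firefly luciferase luminescence served as the read-out.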

[9] = qHTS assay to identify small molecule antagonists of the sonic hedgehog signaling (Shh) pathway (AID 1259369; calls by dose curve; further: nearly all actives have a fitted effect of over 45% in size)
Summary of the method: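 Conditioned medium drives Shh signalling in 3T3Gli1-Luc cells; compounds in DMSO co-applied, 24hr at 37 C, then luciferase luminescence.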

[10] = target: Estrogen receptor beta (Homo sapiens) (UniProt Q92731); test: qHTS assay to identify small molecule antagonists of the estrogen receptor beta (ER-beta) signaling pathway (AID 1259378; active means well fitted inhibition curve with a large enough effect in the signal ratio in the repeat runs, not every such curve was filed as active; the % refers to the signal ratio)
Summary of the method: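 Antagonist mode: compounds added to beta-lactamase reporter HEK293T ER-beta-UAS cells stimulated with E2 (1nM final), 16 hr at 37C. LiveBLAzer B/G FRET substrate, 2 hours room temperature, fluorescence read-out.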

[11] = qHTS assay to identify small molecule agonists of the androgen receptor (AR) signaling pathway in the presence of an antagonist - cell viability counter screen (AID 1259379);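 further: MDA-kb2 human breast cancer cells carrying an MMTV luciferase reporter; series mostly up to about 92 µM; nearly all actives have a fitted effect of over 25% in size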
Summary of the method: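 A CellTiter-Fluor read-out measured viability of MDA-kb2 reporter cells (MMTV promoter with AR and GR response elements). Treatment: nilutamide 3.0uM final with compounds at 15 concentrations, 16 hr, 37C, 0% CO2.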

[12] = qHTS assay to identify small molecule antagonists of the estrogen receptor beta (ER-beta) signaling pathway - cell viability counter screen (AID 1259382); further: series mostly up to about 92 µM; nearly all actives have a fitted effect of over 55% in size
Summary of the method: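 Agonist-stimulated (1nM E2) ER-beta-UAS-bla HEK293T cells are incubated with library compounds for 16 hr at 37C. Cell viability is then assessed in the reporter-assay wells by adding CellTiter-Glo and reading luminescence after 30 min.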

[13] = target: Estrogen receptor (Homo sapiens) (UniProt P03372); test: qHTS assay to identify small molecule agonists of the estrogen receptor alpha (ER-alpha) signaling pathway in the presence of an antagonist (AID 1259383; calls by dose curve; further: top concentration of the series differs between compounds; nearly all actives have a fitted effect of over 15% in size)
Summary of the method: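 Using VM7Luc4E2 cells seeded 24hr before treatment, antagonist ICI-182,780 (10.0nM final) was added, followed by compounds at 15 concentrations. Plates incubated 22hr; ONE-Glo luminescence quantified reporter activity.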

[14] = qHTS assay to identify small molecule agonists or antagonists of the thyroid stimulating hormone receptor (TSHR) signaling pathway - wild type cell line counter screen (AID 1259384; calls by dose curve)
Summary of the method: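 Counter screen in untransfected Hek293: compounds (15-point titration, triplicate) plus phosphodiesterase inhibitor Ro20-1724 added after 18 h plating; 30 min RT. Intracellular cAMP via competitive d2/cryptate immunoassay, 1 h incubation.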

[15] = target: Thyrotropin receptor (Homo sapiens) (UniProt P16473); test: qHTS assay to identify small molecule antagonists of the thyroid stimulating hormone receptor (TSHR) signaling pathway (AID 1259385; calls by dose curve; further: nearly all actives have a fitted effect of over 20% in size)
Summary of the method: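 Antagonist mode: compound-treated TSHR-expressing HEK293 cells were stimulated with 1.5 ng/mL TSH (final) in presence of Ro20-1724 for 30 min at RT. HTRF cAMP detection after 1 h; each compound tested at 15 concentrations, triplicate.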

[16] = qHTS assay to identify small molecule agonists of the estrogen receptor beta (ER-beta) signaling pathway - cell viability counter screen (AID 1259380); further: nearly all actives have a fitted effect of over 30% in size
Summary of the method: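 Cells used were ER-beta-UAS-bla HEK293T in medium with 2% charcoal-stripped FBS. They were treated for 16 hr at 37C. Viability came from CellTiter-Glo luminescence.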

[17] = target: Estrogen receptor beta (Homo sapiens) (UniProt Q92731); test: qHTS assay to identify small molecule agonists of the estrogen receptor beta (ER-beta) signaling pathway (AID 1259377; active means well fitted activation curve with a large enough effect in the signal ratio in the repeat runs, not every such curve was filed as active; the % refers to the signal ratio)
Summary of the method: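 ER-beta-UAS-bla HEK293T cells in medium with 2% charcoal-stripped FBS were exposed to compounds for 16 h at 37C. Beta-lactamase reporter activity was read as fluorescence after 2 h with LiveBLAzer B/G FRET substrate at room temperature.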

Measured: Potency

Chain of Estrogen receptor beta (Homo sapiens) (Q92731 whole entry, looked up): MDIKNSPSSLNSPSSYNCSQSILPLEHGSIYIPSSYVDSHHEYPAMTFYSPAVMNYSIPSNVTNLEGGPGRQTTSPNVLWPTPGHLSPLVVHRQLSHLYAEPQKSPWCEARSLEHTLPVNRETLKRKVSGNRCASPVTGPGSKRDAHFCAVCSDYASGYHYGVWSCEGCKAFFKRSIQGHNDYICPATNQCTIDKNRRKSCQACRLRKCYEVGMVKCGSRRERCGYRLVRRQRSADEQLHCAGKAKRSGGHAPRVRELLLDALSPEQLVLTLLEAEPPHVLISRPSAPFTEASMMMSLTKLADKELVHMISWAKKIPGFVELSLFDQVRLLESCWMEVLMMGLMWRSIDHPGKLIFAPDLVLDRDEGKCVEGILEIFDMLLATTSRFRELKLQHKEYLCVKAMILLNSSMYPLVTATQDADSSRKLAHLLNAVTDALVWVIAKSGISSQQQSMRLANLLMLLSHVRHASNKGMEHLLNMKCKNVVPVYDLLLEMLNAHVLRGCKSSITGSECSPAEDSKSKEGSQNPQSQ
Chain of Estrogen receptor (Homo sapiens) (P03372 whole entry, looked up): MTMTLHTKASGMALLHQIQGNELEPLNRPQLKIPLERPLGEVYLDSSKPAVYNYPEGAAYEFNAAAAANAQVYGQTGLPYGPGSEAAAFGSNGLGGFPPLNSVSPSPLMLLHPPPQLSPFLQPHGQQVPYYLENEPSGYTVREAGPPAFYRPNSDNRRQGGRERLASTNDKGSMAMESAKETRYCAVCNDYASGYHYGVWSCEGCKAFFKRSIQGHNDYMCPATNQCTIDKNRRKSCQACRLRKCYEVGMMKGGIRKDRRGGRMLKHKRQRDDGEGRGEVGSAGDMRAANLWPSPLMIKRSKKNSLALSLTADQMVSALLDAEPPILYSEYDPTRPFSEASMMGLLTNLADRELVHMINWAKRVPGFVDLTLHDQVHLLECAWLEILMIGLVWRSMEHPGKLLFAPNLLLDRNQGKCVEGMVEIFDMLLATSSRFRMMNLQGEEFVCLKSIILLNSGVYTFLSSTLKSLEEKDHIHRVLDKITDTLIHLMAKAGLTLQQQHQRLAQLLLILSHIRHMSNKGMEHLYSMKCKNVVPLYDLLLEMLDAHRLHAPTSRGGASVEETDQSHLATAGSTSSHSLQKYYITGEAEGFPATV
Chain of Thyrotropin receptor (Homo sapiens) (P16473 whole entry, looked up): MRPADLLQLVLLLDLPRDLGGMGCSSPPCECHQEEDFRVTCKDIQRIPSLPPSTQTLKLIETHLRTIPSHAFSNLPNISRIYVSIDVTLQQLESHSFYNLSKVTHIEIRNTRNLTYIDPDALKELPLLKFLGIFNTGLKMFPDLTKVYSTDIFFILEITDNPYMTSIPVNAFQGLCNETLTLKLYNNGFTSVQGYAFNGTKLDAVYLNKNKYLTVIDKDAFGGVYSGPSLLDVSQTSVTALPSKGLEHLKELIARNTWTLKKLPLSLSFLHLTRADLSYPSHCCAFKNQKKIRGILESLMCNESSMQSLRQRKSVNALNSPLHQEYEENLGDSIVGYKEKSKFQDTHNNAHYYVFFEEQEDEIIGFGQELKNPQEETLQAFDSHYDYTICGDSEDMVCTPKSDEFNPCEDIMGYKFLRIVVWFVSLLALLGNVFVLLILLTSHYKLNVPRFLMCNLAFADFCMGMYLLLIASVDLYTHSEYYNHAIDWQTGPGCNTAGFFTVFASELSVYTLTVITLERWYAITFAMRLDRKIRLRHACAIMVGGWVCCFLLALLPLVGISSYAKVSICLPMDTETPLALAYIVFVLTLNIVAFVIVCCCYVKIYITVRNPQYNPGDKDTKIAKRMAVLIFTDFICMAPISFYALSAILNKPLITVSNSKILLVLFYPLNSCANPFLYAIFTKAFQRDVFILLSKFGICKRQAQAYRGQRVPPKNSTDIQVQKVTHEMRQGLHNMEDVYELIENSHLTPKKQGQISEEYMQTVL

NNCCO
inactive: [1] | [2] | [3] | [4] | [5] | [6] | [7] | [8] | [9] | [10] | [11] | [12] | [13] | [14] | [15]

CCNC(=O)NC(=O)/C(C#N)=N/OC
inactive: [1] | [2] | [3] | [4] | [5] | [6] | [7] | [8] | [9] | [11] | [16] | [12] | [14] | [15]

CC(C)(c1ccccc1)c1cc(-n2nc3ccccc3n2)c(O)c(C(C)(C)c2ccccc2)c1
inactive: [1] | [2] | [3] | [4] | [5] | [6] | [7] | [8] | [9] | [17] | [10] | [11] | [16] | [12] | [13] | [14] | [15]

COc1ccc(C(O)(c2cncnc2)C2CC2)cc1 (stereo not given)
inactive: [1] | [2] | [3] | [4] | [5] | [6] | [7] | [8] | [17] | [10] | [11] | [16] | [12] | [13] | [14] | [15]

C1CS1
inactive: [1] | [2] | [3] | [4] | [5] | [6] | [7] | [8] | [9] | [11] | [16] | [12] | [13] | [14] | [15]

C=CCOCC1CO1 (stereo not given)
inactive: [1] | [2] | [3] | [4] | [5] | [6] | [7] | [8] | [9] | [11] | [16] | [12] | [13] | [14] | [15]

OCCSSCCO
inactive: [1] | [2] | [3] | [4] | [5] | [6] | [7] | [8] | [11] | [12] | [13]

C1CCNCC1
inactive: [1] | [2] | [3] | [4] | [5] | [6] | [7] | [8] | [9] | [10] | [11] | [16] | [12] | [14] | [15]

CCOc1cccc(C2(N3CCN(c4ccccc4)CC3)CCC(C)CC2)c1 (stereo not given)
inactive: [1] | [2] | [3] | [4] | [5] | [6] | [7] | [8] | [11] | [12] | [13] | [14] | [15]

Cc1nnc(-c2ccccc2)c(=O)n1N
inactive: [1] | [2] | [3] | [4] | [5] | [6] | [7] | [8] | [9] | [17] | [10] | [11] | [12] | [13] | [14] | [15]

O=C(O)C(O)C(O)C(=O)O (stereo not given)
inactive: [1] | [2] | [3] | [4] | [5] | [6] | [7] | [8] | [9] | [11] | [16] | [12] | [13]

Cc1nc(N(C)C)nc(OC(=O)N(C)C)c1C
inactive: [1] | [2] | [3] | [4] | [5] | [6] | [7] | [8] | [17] | [10] | [11] | [12] | [13] | [14] | [15]

CCOP(=O)(O)C(N)=O
inactive: [1] | [2] | [3] | [4] | [5] | [6] | [7] | [8] | [10] | [11] | [16] | [12] | [14] | [15]

CCCCC(CC)COC(=O)c1c(Br)c(Br)c(Br)c(Br)c1C(=O)OCC(CC)CCCC (stereo not given)
inactive: [1] | [2] | [3] | [4] | [5] | [6] | [7] | [8] | [9] | [10] | [11] | [16] | [12] | [13] | [14] | [15]

CCCCCCCCCCCCCCCl
inactive: [1] | [2] | [3] | [4] | [5] | [6] | [7] | [8] | [9] | [11] | [12] | [13] | [14] | [15]

CCSCc1ccccc1OC(=O)NC
inactive: [1] | [2] | [3] | [4] | [5] | [6] | [7] | [8] | [9] | [11] | [16] | [12] | [13] | [14] | [15]

CCCCCCCCCCCCN(C)C
inactive: [1] | [2] | [3] | [4] | [5] | [6] | [7] | [8] | [9] | [17] | [10] | [11] | [16] | [13] | [14] | [15]

CNC(=O)Oc1cccc(N=CN(C)C)c1
inactive: [1] | [2] | [3] | [4] | [5] | [6] | [7] | [8] | [9] | [10] | [16] | [12] | [13] | [14] | [15]

Reference: PubChem BioAssay (Tox21)
